# Gal4-VP16 FLuc – Gal4-VP16 reporter inhibition counter-screen. AID 2546. Drosophila S2 Gal4-VP16 UAS-luciferase, luminescence, 20 h. Potency, µM (highest dose often 53.6 µM), hits mostly inhibitors. 310,000 tested, 3.5% active;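 note: Gal4-VP16 expression switched on by copper sulfate through the metallothionein promoter; nearly all actives have a fitted effect of over 50% in size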
# TDP1 block – inhibitors of human tyrosyl-DNA phosphodiesterase TDP1. Q9NUW8. 350,000 tested, 0.28% active. Potency, µM (series often up to 130 µM), hits mostly inhibitors. recombinant TDP1, AlphaScreen DNA substrate cleavage; note: nearly all actives have a fitted effect of over 40% in size
# Target sequence (Q9NUW8 whole entry, looked up): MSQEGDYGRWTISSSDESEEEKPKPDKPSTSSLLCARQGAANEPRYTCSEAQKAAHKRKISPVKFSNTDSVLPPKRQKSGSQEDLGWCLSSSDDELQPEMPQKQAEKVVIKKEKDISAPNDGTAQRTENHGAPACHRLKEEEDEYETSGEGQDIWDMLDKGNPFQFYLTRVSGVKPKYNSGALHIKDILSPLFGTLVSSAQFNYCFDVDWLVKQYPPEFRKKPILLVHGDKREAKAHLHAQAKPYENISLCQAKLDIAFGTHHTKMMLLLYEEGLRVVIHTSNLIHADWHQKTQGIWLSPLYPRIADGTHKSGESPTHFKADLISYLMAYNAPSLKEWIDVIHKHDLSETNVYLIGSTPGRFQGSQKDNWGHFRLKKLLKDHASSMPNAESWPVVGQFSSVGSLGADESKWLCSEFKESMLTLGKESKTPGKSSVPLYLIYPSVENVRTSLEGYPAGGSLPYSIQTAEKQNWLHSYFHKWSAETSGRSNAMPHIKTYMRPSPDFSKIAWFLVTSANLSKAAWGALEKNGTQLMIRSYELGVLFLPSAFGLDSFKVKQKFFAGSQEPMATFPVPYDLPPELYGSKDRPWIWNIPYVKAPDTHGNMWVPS
#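 Signal: AlphaScreen proximity between streptavidin donor and anti-FITC acceptor beads on intact substrate. Reaction: Tdp1 1 nM, substrate 15 nM final, 5 min RT after 15 min compound preincubation.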
# RORg inh – blocks mouse ROR gamma transcriptional activity; AID 2551; P51450; 310,000 tested, 5.4% active; Potency, µM (series often up to 53.6 µM), usual class: inhibitors; Drosophila S2 Gal4-RORgamma UAS-luciferase reporter, 20 h; note: nearly all actives have a fitted effect of over 60% in size
#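 Stably transfected Drosophila Schneider cells are the test system, with ROR gamma fused to Gal4 and luciferase under UAS control; luminescence is read after 20 hr of 700 uM copper sulfate induction at ambient temperature.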
# TDP1 cell noCPT – qHTS for Inhibitors of human tyrosyl-DNA phosphodiesterase 1 (TDP1): qHTS in cells in absence of CPT | 420,000 tested, 15% active | Potency, µM (doses to about 46.2 µM), usual class: inhibitors | DT40 Tdp1-/- hTDP1 cells, no CPT, ATP luminescence, 48 h; note: nearly all actives have a fitted effect of over 55% in size
#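 Readout: luminescence from CellTiter-Glo after 30 min in the dark at RT. Cells: DT40 Tdp1-/- with stable hTDP1, 400/well. Exposure: compounds alone, ≥48 hr, 37 °C.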
# TDP1 cell CPT – DT40-hTDP1 cell growth loss with CPT | chicken DT40 Tdp1-/-;hTDP1 cells + 20 nM CPT, ATP luminescence, 48 h | Potency, µM (doses to about 46.2 µM), hits mostly inhibitors | 420,000 tested, 12% active | AID 686979; note: nearly all actives have a fitted effect of over 55% in size
#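 Chicken DT40 Tdp1-/- cells stably complemented with human TDP1 were seeded at 400 cells/well in medium containing 20 nM camptothecin, exposed to pin-transferred compounds, and grown at 37 °C for at least 48 hr. Viability was read as ATP luminescence.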
# Numbers stand for hits; – = inactive; ? = inconclusive; · = no result shown; [ ] = dose if it differs, or a comment. This is a sample that favours compounds with a hit; in the whole collection about 19% have one here. Calls come from the whole dose curve; as a rule, active = well fitted curve in the direction sought with a large enough effect; inconclusive = small, poorly fitted or top-dose-only effect, or another doubt; inactive = no such curve, though single readings can be large; an effect the other way counts as inactive or inconclusive.
SMILES,Gal4-VP16 FLuc,TDP1 block,RORg inh,TDP1 cell noCPT,TDP1 cell CPT
O=C(Nc1ccc(F)c(F)c1)c1ccc(F)c(S(=O)(=O)N2CCOCC2)c1,?,–,–,·,·
O=C(c1ccc(Cl)c(S(=O)(=O)N2CCOCC2)c1)N(c1ccccn1)C1CCCCC1,–,–,–,16µM,?
O=C(Nc1nc(-c2ccc(S(=O)(=O)N3CCCC3)cc2)cs1)c1cccs1,–,–,–,14.6µM,?
Cc1cccc(N2CCN(Cc3cc(=O)oc4cc(C)ccc34)CC2C)c1 (configuration not stated),·,–,·,?,?
CC(=O)c1c(C)[nH]c(C(=O)COC(=O)C2(C)CC2(Cl)Cl)c1C (configuration not stated),·,–,·,20.6µM,18.4µM
NC(=O)CN1CCN(c2nc(-c3ccc(F)cc3)cs2)CC1,–,–,–,?,–
O=C(NCCCO)C(=O)NCC(c1ccc2c(c1)OCO2)N1CCN(c2ccc(F)cc2)CC1 (configuration not stated),–,–,–,–,–
CCc1ccc(CN(Cc2ccco2)C(=O)c2cc(-c3ccc(Cl)cc3)on2)cc1,·,–,·,14.6µM,?
Cc1cc(NC(=O)c2ccc(C)c([N+](=O)[O-])c2)no1,–,–,6.31µM,–,–
CC(C)CC1C(=O)N(Cc2cn(Cc3ccco3)nn2)CCS(=O)(=O)N1Cc1ccc(-c2cccc(CO)c2)cc1 (configuration not stated),·,·,·,16µM,?
Cc1c(C)n(CCN(C)C)c2ccc(C(=O)OCCN(C)C)cc12,–,–,–,21µM,?
O=C(NCc1ccccc1)C1C(c2ccc3c(c2)OCO3)=Nc2ccccc2N1C(=O)c1cccc(C(F)(F)F)c1 (configuration not stated),·,·,·,?,16µM
Cc1cc(Nc2cccc(F)c2)nc(NCc2ccccc2)n1,?,–,–,5.8µM,4.1µM
Cc1cc(C)nc(NC(N)=NC(C)c2ccccc2)n1 (configuration not stated),–,–,–,16µM,?
Cc1cc(C)nc(Nc2nc(C(N)CCc3ccccc3)cs2)n1 (configuration not stated),·,·,·,21µM,?
O=C(Nc1ccccc1)c1ccc(-c2ccccc2Cl)o1,–,–,–,18µM,21µM
COc1ccc(OC)c(S(=O)(=O)Nc2ccc3oc(C)c(C(C)=O)c3c2)c1,?,·,–,14.6µM,16.4µM
C[C@@H]1CN([C@@H](C)CO)S(=O)(=O)c2ccc(Br)cc2O[C@H]1CN(C)Cc1ccccn1,·,·,·,23.1µM,14.6µM
COc1ccc(OC2C=CC(C#Cc3ccc(Br)cc3)OC2CO)c(C(C)(C)C)c1 (configuration not stated),–[10 µM],–[21 µM],–[10 µM],·,·
CCOc1ccccc1NC(=S)NCc1ccccc1,8.9µM,·,7.1µM,?,10µM
Cc1[nH]c2ccc(C(=O)OCCN(C)C)cc2c1C,–,–,–,–,–
CC(C)(C)NC(=O)COC(=O)c1ccccc1Oc1ccccc1,–,–,–,–,–
O=C1CCCC2=C1C(c1ccccc1)NC(=S)N2 (configuration not stated),–,–,–,–,–
COC1(OC)N=C(N)C2(C#N)C(c3ccc(C)cc3)C12C#N (configuration not stated),–,–,–,–,–
CCCN(C(=O)c1nn(-c2ccc(OC)cc2)c(=O)c2c1c1ccccc1n2C)c1ccc(CC)cc1,·,–,·,?,–
SMILES,Gal4-VP16 FLuc,TDP1 block,RORg inh,TDP1 cell noCPT,TDP1 cell CPT
COC(=O)c1cc(NC(=S)NCc2ccc(Cl)cc2)cc(C(=O)OC)c1,?,–,?,?,16µM
Cc1cc(C)n(-c2nc(NCC(C)O)c3c4c(sc3n2)CCCC4)n1 (configuration not stated),1µM,–,?,18µM,?
CCSc1nnc2c(n1)[nH]c1c(C)cccc12,?,–,–,13µM,13µM
COCc1ccc(C(=O)N2CCN(CC(=O)N3CCCC3)CC2)cc1,·,–,·,–,–
O=C(Nc1ccc2oc(-c3ccccc3Cl)nc2c1)c1cncc(Br)c1,?,–,–,11.6µM,7.31µM
Cc1ccc(-n2nnnc2-c2cnoc2-c2cccc(F)c2)cc1,?,–,–,?,26µM
COc1ccc(CCNC(=O)COC(=O)COc2ccc(Cl)cc2)cc1OC,–,–,–,–,–
Cc1cc(C)c(NC(=O)CSc2nnc(Cc3cccn3C)n2-c2ccc(F)cc2)c(C)c1,–,–,–,–,?
COc1cccc(CC(=O)OCC(=O)Nc2nnc(-c3ccccc3)o2)c1,·,–[0.505 µM],·,–,–
CN1CCN(C(CNC(=O)C(=O)Nc2ccc(F)cc2F)c2ccc3c(c2)OCO3)CC1 (configuration not stated),·,–,·,–,–
CCc1ccc(NC(=O)CC2C(=O)N(c3ccc(F)cc3)C(=O)N2Cc2ccc(F)cc2)cc1 (configuration not stated),·,–,·,?,13µM
CCCN(CCC)S(=O)(=O)c1ccc(C(=O)Nc2nnc(-c3cc(OC)cc(OC)c3)o2)cc1,0.28µM,–,0.16µM,4.6µM,5.8µM
CCN(CC(=O)Nc1cc(Cl)ccc1C)C(=O)C1CCCCC1,–,–,–,–,–
COc1ccc(-c2cn3c(n2)sc2cc(C(=O)NCc4cccs4)ccc23)cc1,·,–,·,13µM,10.3µM
CCOc1ccc(CN(C)C(=O)CCc2ccc(S(=O)(=O)N3CCCCCC3)cc2)cc1,·,–,·,–,–
O=C(CSc1nc(NS(=O)(=O)c2ccccc2)cc(=O)[nH]1)Nc1ccc(Cl)cc1,–,7.1µM,–,–,–
N#CC1CC(c2ccc([N+](=O)[O-])cc2)=NN1c1ccc([N+](=O)[O-])cc1 (configuration not stated),–,–,–,–,?
CCOC(=O)CC(=O)CSc1nc2ccsc2c(=O)n1Cc1ccccc1,·,–,·,?,?
O=C(NNC(=S)Nc1ccccc1Cl)c1ccccc1Cl,–,–,–,?,–
COc1ccc(N2CCN(C(c3cccs3)C(C)NC(=O)c3ccco3)CC2)cc1 (configuration not stated),–,–,?,?,?
C=CCN1C(=O)/C(=C2/Sc3ccc(OC)cc3N2C)SC1=Nc1ccccc1,–,–,–,?,8.2µM
CCOC(=O)C(NC(=O)c1ccccc1)(N1CCOCC1)C(F)(F)F (configuration not stated),–,–,?,–,–
